These results are taken from ChEMBL document CHEMBL1961873, “Compounds: GSK PKIS; Assays: Nanosyn kinase panel” (2012).

Assay [1] concerns the target T1, Inhibitor of nuclear factor kappa-B kinase subunit epsilon (Homo sapiens) (UniProt Q14164).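 Note: reported values are averaged percent inhibition figures against human IKKε.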
T1 sequence (whole entry): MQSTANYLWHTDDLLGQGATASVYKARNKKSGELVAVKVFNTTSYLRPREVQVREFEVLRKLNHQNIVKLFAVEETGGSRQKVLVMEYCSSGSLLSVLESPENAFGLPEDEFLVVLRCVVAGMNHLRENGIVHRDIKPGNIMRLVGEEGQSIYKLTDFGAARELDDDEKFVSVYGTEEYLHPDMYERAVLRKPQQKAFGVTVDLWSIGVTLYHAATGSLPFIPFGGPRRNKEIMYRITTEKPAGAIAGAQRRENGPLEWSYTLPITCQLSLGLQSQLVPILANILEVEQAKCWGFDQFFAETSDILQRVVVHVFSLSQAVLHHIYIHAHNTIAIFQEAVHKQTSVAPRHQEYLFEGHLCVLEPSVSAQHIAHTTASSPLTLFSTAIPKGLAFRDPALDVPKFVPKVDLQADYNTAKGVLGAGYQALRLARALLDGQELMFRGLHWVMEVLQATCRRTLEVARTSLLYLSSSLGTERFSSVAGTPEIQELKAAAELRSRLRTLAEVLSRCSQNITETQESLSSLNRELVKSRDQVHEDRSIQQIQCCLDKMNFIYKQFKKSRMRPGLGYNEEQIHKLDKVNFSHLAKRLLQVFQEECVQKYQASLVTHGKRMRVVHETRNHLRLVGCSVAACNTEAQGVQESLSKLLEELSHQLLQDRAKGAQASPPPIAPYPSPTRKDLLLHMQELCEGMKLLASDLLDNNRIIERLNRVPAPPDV
The note with it: at 1 µM.

Assay [2] concerns the target T2, Serine/threonine-protein kinase Nek1 (Homo sapiens) (UniProt Q96PY6).
T2 sequence (whole entry): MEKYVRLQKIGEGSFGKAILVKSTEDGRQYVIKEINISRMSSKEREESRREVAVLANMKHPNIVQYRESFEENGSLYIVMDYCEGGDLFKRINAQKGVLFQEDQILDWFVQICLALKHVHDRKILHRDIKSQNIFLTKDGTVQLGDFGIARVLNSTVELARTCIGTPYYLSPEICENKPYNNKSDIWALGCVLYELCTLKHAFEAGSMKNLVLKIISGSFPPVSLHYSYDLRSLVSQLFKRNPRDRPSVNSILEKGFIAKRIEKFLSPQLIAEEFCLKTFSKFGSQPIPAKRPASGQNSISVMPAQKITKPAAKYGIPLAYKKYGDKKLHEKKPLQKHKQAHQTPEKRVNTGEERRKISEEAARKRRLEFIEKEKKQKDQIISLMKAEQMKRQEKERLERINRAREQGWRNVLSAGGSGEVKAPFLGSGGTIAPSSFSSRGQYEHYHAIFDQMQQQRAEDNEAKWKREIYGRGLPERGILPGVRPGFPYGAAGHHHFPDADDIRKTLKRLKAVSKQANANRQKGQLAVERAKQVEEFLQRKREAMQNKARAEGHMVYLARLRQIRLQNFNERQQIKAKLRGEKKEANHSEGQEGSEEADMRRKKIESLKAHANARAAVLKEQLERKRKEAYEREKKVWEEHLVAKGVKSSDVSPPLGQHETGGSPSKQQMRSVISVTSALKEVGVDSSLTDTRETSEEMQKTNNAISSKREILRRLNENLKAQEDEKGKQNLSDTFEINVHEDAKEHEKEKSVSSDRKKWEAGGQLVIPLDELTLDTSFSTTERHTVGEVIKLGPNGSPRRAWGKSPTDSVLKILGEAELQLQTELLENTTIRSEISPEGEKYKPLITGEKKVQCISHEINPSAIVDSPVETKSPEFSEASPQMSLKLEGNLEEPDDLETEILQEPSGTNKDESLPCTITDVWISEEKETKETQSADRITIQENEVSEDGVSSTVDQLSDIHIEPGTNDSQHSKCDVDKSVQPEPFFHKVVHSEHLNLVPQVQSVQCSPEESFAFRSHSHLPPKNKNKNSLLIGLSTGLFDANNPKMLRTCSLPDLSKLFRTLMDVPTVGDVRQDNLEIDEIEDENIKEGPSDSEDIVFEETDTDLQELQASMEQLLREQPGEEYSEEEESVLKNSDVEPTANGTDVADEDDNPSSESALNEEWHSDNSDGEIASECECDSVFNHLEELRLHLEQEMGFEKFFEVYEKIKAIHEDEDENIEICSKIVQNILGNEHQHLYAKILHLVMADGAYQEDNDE
The note with it: at 0.1 µM.

The target of assay [3] is T2, Serine/threonine-protein kinase Nek1 (Homo sapiens). The note with it: at 1 µM.
In assay [4] the target is T3, Serine/threonine-protein kinase Nek2 (Homo sapiens) (UniProt P51955).
T3 sequence (whole entry): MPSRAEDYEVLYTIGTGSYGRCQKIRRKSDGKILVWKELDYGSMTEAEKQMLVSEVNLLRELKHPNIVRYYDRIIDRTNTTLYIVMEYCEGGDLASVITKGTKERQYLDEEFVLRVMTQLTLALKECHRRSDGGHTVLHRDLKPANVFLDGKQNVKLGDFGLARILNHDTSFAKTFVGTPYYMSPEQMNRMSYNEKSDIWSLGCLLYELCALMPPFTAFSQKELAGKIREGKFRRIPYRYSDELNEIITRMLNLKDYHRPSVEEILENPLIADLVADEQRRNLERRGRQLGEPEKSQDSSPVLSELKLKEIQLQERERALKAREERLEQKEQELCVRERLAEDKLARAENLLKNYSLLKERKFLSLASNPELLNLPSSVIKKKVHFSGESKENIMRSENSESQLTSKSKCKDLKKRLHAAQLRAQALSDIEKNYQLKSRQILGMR
The note with it: at 0.1 µM.

Assay [5] concerns the target T3, Serine/threonine-protein kinase Nek2 (Homo sapiens). The note with it: at 1 µM.
Assay [6] has as its target Serine/threonine-protein kinase Nek6 (Homo sapiens) (UniProt Q9HC98). The note with it: at 0.1 µM.
Assay [7] shares this target. The note with it: at 1 µM.
The target of assay [8] is Serine/threonine-protein kinase Nek7 (Homo sapiens) (UniProt Q8TDX7). The note with it: at 0.1 µM.
Sequence of Serine/threonine-protein kinase Nek7 (Homo sapiens) (Q8TDX7 whole entry, looked up): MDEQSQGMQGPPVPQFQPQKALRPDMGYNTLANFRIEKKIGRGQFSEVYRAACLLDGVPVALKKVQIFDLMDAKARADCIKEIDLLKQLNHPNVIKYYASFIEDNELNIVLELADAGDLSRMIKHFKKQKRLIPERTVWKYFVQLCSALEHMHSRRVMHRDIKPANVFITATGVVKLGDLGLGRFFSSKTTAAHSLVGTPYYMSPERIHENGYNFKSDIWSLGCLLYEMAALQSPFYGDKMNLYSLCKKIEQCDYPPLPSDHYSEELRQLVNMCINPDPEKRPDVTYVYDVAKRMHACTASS
Assay [9] has the same target. The note with it: at 1 µM.
Assay [10] deals with T4, Serine/threonine-protein kinase Nek9 (Homo sapiens) (UniProt Q8TD19).
T4 sequence (whole entry): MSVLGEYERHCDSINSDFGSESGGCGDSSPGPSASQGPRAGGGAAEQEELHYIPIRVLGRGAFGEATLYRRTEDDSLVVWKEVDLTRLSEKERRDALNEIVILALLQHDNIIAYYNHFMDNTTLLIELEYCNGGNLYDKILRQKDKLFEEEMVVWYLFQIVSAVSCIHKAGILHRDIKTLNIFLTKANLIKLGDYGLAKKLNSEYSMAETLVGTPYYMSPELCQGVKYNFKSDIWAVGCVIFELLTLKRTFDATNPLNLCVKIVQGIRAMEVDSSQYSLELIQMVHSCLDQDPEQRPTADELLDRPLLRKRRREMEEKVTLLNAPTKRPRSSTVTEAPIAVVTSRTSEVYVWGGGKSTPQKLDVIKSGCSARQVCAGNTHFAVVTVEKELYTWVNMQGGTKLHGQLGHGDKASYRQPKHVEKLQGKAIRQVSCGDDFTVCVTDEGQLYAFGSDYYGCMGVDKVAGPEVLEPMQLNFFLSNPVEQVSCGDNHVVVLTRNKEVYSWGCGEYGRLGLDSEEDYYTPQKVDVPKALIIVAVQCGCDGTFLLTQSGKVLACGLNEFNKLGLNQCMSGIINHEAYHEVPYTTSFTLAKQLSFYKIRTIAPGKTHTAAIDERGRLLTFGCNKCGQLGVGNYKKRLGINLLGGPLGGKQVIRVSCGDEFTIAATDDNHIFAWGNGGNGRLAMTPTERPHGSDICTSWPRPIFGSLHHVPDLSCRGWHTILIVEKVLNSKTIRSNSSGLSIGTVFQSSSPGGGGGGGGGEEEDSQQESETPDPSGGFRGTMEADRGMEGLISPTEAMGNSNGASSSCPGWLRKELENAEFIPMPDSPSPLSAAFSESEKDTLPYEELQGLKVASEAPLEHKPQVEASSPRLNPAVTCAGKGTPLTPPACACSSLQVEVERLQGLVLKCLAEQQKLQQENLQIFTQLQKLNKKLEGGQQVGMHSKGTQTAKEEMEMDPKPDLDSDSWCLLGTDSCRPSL
The note with it: at 0.1 µM.

In assay [11] the target is T4, Serine/threonine-protein kinase Nek9 (Homo sapiens). The note with it: at 1 µM.
Assay [12] addresses Serine/threonine-protein kinase PLK1 (Homo sapiens) (UniProt P53350). The note with it: at 0.1 µM.
For assay [13] the target is unchanged. The note with it: at 1 µM.
Assay [14] has as its target T5, Dual specificity protein kinase TTK (Homo sapiens) (UniProt P33981).
T5 sequence (whole entry): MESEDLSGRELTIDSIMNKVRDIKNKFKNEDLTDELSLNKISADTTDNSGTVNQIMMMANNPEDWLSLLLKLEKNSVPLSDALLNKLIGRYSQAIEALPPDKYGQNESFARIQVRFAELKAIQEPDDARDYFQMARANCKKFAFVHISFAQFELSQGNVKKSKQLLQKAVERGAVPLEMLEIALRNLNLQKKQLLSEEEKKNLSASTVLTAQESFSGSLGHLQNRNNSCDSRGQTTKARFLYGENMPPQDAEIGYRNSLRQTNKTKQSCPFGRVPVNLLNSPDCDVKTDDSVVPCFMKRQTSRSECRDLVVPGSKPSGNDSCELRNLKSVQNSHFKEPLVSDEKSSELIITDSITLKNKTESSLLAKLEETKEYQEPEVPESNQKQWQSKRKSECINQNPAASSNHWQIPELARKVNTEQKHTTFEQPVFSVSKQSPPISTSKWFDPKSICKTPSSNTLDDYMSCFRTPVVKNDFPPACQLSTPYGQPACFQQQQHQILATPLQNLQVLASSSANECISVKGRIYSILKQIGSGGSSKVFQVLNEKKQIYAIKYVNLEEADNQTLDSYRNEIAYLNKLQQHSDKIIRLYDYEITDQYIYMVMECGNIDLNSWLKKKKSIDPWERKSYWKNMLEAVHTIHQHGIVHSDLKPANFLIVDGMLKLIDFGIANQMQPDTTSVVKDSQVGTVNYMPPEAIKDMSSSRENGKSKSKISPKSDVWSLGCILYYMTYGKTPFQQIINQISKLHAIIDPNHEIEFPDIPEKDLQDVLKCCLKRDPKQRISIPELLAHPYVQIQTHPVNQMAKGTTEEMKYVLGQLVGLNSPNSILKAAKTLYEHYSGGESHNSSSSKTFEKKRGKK
The note with it: at 0.1 µM.

In assay [15] the test system is T6, Receptor-type tyrosine-protein kinase FLT3 (Homo sapiens), P36888 [D835Y].
T6 sequence (whole entry): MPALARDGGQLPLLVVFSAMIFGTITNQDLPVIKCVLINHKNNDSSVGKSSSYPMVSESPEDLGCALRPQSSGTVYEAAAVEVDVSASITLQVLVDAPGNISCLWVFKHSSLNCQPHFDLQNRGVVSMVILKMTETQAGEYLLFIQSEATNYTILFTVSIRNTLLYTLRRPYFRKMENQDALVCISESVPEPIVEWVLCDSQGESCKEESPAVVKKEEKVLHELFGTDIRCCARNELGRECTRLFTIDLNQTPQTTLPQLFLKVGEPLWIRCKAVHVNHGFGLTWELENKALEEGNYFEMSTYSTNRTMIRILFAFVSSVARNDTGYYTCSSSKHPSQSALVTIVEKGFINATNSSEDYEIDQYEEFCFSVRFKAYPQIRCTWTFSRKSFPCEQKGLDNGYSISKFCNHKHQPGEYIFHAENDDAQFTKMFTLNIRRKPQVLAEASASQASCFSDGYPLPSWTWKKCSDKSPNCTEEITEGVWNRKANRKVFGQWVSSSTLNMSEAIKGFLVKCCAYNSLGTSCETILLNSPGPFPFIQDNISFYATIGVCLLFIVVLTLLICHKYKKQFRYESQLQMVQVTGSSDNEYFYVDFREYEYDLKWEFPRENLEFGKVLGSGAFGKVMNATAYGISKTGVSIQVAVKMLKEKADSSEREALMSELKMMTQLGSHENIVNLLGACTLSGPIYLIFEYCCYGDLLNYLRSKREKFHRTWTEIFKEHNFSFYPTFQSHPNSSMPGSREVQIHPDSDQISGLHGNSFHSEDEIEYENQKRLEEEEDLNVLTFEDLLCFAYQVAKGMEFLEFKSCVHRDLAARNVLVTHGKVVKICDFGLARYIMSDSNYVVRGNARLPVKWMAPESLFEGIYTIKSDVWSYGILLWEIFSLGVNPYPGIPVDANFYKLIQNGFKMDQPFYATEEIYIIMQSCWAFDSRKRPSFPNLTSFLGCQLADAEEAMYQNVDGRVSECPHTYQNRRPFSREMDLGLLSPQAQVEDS
The note with it: at 1 µM.

In assay [16] the target is Vascular endothelial growth factor receptor 3 (Homo sapiens) (UniProt P35916). The note with it: at 0.1 µM.
Sequence of Vascular endothelial growth factor receptor 3 (Homo sapiens) (P35916 whole entry): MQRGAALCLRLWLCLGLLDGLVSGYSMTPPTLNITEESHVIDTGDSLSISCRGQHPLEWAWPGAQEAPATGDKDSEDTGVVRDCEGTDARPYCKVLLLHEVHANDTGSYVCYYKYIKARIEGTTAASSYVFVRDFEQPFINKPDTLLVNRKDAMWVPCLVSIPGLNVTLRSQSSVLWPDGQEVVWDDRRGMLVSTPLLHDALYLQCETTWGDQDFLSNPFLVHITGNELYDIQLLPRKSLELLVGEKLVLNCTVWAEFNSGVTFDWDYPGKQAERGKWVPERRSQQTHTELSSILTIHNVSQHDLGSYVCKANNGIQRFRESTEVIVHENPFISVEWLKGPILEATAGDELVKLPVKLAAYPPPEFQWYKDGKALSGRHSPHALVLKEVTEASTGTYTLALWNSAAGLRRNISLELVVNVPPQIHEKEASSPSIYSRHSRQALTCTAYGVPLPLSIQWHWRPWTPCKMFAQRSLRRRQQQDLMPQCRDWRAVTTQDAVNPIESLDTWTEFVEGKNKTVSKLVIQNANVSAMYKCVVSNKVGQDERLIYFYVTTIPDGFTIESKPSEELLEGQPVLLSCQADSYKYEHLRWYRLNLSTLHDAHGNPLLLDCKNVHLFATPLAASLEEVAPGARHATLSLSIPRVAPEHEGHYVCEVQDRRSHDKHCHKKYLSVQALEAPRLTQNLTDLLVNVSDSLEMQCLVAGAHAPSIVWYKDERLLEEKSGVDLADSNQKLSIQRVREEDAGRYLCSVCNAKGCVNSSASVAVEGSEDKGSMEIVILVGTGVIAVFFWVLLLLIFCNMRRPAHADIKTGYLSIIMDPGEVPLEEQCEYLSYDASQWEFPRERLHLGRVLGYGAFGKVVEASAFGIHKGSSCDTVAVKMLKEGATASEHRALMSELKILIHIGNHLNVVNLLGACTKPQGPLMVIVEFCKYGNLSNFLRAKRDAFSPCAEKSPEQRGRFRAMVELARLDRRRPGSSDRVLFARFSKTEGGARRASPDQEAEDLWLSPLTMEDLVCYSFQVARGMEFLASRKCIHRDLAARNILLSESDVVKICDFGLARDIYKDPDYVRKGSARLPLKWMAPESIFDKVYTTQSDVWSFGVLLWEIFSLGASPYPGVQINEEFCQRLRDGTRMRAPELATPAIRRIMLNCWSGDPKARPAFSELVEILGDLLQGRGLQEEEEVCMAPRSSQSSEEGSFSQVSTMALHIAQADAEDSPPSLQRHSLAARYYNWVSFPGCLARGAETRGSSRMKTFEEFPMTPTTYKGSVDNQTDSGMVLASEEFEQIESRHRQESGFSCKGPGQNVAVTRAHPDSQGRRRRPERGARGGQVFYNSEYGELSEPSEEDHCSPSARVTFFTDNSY
The target is the same in assay [17]. The note with it: at 1 µM.
Assay [18] addresses Macrophage colony-stimulating factor 1 receptor (Homo sapiens) (UniProt P07333). The note with it: at 0.1 µM.
Assay [19] has the same target. The note with it: at 1 µM.
Assay [20] addresses Tyrosine-protein kinase Fyn (Homo sapiens) (UniProt P06241). The note with it: at 0.1 µM.

Sequence of Serine/threonine-protein kinase Nek6 (Homo sapiens) (Q9HC98 whole entry): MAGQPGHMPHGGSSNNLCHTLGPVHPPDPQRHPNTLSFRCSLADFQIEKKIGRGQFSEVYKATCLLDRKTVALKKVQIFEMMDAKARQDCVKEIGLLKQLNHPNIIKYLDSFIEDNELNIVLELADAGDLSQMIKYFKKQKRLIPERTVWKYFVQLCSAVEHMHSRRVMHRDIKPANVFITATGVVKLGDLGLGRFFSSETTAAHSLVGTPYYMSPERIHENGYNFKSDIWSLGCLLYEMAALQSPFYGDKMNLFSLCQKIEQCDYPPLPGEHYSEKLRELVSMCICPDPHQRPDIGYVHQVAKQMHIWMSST
Sequence of Serine/threonine-protein kinase PLK1 (Homo sapiens) (P53350 whole entry): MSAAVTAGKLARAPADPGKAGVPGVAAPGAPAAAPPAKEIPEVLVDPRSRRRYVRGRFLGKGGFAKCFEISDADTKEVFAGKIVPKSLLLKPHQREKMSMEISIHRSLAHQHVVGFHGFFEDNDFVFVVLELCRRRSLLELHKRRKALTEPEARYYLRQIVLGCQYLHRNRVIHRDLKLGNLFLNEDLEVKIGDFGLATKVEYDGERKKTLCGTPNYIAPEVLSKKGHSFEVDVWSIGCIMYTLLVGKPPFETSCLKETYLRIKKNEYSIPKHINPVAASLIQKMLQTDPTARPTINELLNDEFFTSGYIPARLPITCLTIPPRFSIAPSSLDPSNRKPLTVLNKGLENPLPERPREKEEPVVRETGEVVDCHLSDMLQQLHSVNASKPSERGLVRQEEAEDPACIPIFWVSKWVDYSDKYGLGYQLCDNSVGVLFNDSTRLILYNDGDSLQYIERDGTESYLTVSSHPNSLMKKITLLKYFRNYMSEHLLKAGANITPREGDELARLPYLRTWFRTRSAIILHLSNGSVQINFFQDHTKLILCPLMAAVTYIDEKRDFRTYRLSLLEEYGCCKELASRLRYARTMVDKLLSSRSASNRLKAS
Sequence of Macrophage colony-stimulating factor 1 receptor (Homo sapiens) (P07333 whole entry): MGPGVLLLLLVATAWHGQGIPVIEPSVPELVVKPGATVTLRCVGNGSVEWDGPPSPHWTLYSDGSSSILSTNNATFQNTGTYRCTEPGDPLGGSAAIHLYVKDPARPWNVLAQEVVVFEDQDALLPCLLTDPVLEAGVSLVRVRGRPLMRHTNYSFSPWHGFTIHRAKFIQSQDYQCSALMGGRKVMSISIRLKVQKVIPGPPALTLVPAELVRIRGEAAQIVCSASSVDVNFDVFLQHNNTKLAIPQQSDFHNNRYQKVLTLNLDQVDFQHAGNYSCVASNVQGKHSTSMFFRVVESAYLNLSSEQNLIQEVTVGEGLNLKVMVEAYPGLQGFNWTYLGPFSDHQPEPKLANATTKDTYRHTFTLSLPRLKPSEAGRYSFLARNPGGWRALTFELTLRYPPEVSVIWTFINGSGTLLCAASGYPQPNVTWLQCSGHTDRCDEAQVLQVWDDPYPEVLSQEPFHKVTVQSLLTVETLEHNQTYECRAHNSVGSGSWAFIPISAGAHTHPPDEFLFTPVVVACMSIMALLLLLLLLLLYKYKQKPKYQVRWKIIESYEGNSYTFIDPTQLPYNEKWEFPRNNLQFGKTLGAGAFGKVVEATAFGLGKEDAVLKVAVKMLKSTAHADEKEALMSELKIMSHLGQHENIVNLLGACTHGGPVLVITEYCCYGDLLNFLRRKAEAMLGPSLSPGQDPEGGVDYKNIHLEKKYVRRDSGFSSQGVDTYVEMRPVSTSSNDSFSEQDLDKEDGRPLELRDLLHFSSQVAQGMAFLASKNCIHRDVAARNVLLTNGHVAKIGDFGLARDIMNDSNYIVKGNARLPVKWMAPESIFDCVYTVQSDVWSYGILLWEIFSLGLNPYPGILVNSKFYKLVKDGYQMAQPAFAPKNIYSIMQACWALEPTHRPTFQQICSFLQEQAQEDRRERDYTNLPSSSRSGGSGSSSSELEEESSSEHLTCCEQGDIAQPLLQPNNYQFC
Sequence of Tyrosine-protein kinase Fyn (Homo sapiens) (P06241 2-537 limits assumed): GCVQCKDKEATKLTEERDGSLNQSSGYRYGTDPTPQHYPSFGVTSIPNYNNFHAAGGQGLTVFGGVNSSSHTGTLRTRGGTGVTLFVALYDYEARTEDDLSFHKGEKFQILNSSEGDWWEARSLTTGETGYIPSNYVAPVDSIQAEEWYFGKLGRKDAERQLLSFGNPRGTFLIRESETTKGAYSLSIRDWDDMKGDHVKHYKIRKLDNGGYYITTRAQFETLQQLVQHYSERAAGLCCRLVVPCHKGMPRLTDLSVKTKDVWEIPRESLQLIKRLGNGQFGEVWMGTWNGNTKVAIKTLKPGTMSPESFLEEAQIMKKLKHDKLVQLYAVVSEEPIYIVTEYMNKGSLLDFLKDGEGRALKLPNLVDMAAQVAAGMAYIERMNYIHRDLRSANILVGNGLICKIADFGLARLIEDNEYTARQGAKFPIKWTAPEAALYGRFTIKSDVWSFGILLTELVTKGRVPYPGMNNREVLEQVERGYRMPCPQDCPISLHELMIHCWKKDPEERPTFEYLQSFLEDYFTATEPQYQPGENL

Consider `CN(C)C(=O)O[C@@H]1CN[C@@H](C#Cc2cc3ncnc(Nc4ccc(OCc5cccc(F)c5)c(Cl)c4)c3s2)C1`, for which the inhibition is -2.71% in assay [1]; 1.22% in assay [2]; 0.34% in assay [3]; 2% in assay [4]; 2.88% in assay [5]; 0.28% in assay [6]. The inhibition is -0.53% in assay [7]; 3.24% in assay [8]; 2.3% in assay [9]; 0.42% in assay [10]; 5.37% in assay [11]; 4.55% in assay [12]. In addition, the inhibition in assay [13] is 3.19%; in assay [14], 1.31%; in assay [15] it was -2.2%; in assay [16] it was -0.2%; in assay [17], 0.49%; in assay [18], -1.87%. Moreover, the figures for the inhibition in assay [19] and in assay [20] were 2.32% and 1.01%, respectively.

Take `O=C1Nc2ccc(-c3cccnc3)cc2C1=Cc1cc(Br)c(O)c(Br)c1`: the inhibition was 92.1% in [1]; 2.32% in assay [2]; 0.46% in [3]; 4.11% in assay [4]; 2.79% in assay [5]; 4.82% in assay [6]. Moreover, the inhibition in [7] was determined as 0.55%; in assay [8], 5.27%; in assay [9] it was 4.87%; in assay [10], 6.61%; in assay [11], 0.27%; in [12] it was 3.43%. For the same molecule, the inhibition in [13] is 7.7%; in assay [14], 6.45%; in [15], 13.7%; in assay [16], 2.46%; in [17], 4.42%; in assay [18], 4.24%. Moreover, the figures for the inhibition in [19] and in assay [20] were 7.78% and 2.17%, respectively.

As a reminder, the inhibition is the relative decrease from the control value, in per cent.
